Results as given in the supplement of paper PMC4894684.
Where a name gives a salt, the structure may show the parent alone. ± gives the standard deviation of the averaged measurements.

These molecules were tested on Toxoplasma gondii RH (in HFF) (assay: parasite growth relative to the screen mean (all compounds = 100%); higher = less inhibition of parasite growth). Settings: 5 µM; 72 h; oxygen 21 %.
How it was run: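 Each value is parasite growth expressed against the screen mean, averaged over two screens, where the mean of all compounds = 100%. The screen used 5 µM final compound on confluent human foreskin fibroblasts infected with RH β-Gal–GFP Toxoplasma (MOI 1:5) within 2 h and grown 72 h at 21% O2. Parasite number was measured by a CPRG β-Gal assay against in-plate standard curves.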

| Compound | parasite growth |
| --- | --- |
| O=C1Nc2ccccc2C2(CCN(CCc3ccc(C(F)(F)F)cc3)CC2)O1 | 99.9 ± 20% |
| C#CCOC(=O)C1=CCCN(C)C1 [Arecaidine propargyl ester tosylate] | 137 ± 4.5% |
| C[C@H](N)Cn1ccc2cc(F)c(Cl)cc21 [Ro 60-0175 fumarate] | 115 ± 28% |
| O=C(CCCN1CCC2(CC1)C(=O)NCN2c1ccccc1)c1ccc(F)cc1 [Spiperone hydrochloride] | 99.8 ± 36% |
| CCOC(=O)c1ncc2[nH]c3ccc(OCc4ccccc4)cc3c2c1COC | 83.8 ± 31% |
| Cc1ccc(C[N+](C)(C)C)o1 [5-Methylfurmethiodide] | 100 ± 6.6% |
| NC(=S)N/N=C/c1coc2ccccc2c1=O.[Cl][Cu][Cl] | 37.1 ± 24% |
| Fc1ccc(C(OCCN2CCN(C/C=C/c3ccccc3)CC2)c2ccc(F)cc2)cc1 | 32.9 ± 3.4% |
| CCCCC/C=C\C/C=C\C/C=C\C/C=C\CCCC(=O)Nc1ccc(O)cc1 | 31.3 ± 14% |
| N#Cc1ccc(N2CCN(C(=O)COc3ccc4[nH]cc(CCN)c4c3)CC2)cc1 [Donitriptan hydrochloride] | 78.6 ± 12% |
| c1ccc(CC(c2ccccc2)N2CCCCC2)cc1 (racemic) [(±)-1-(1,2-Diphenylethyl)piperidine maleate] | 124 ± 20% |
| OC(Cc1ccncc1)C(Cl)(Cl)Cl (centres undefined) | 133 ± 9.6% |
| CC(C)C[C@H]1C(=O)N2CCC[C@H]2[C@]2(O)O[C@](NC(=O)[C@@H]3C=C4c5cccc6[nH]c(Br)c(c56)C[C@H]4N(C)C3)(C(C)C)C(=O)N12 [Bromocriptine mesylate] | 13.6 ± 8.4% |
| O=C(O)c1nn(Cc2ccc(Cl)cc2Cl)c2ccccc12 [Lonidamine] | 77.9 ± 20% |
